From the supplement of paper PMC3545927
This is one part of the list. The hit rate among all sequences tested is not known here.

Biological target: furin, P09958
Test: furin cleavage Z-score vs untreated control; higher = more cleavage, active = 3.5 or more, inactive = 1 or less, 8 variable residues between constant flanks
Summary of the method: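 Furin cleavage was scored on 8-mer peptides joined to a cDNA oligonucleotide and bound to magnetic beads at the N-terminus. Digestion with purified furin (1:10 enzyme:substrate, 0.01 ml, 50 mM HEPES pH 7.5, CaCl2, NaCl) lasted 7.5, 15 or 30 min. Freed DNA was tagged with adapters by PCR, sequenced and counted; the cleavage Z-score is the lowess-adjusted log count versus furin-free reactions, scaled by median absolute deviation.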

Chain of furin, P09958 (P09958 whole entry): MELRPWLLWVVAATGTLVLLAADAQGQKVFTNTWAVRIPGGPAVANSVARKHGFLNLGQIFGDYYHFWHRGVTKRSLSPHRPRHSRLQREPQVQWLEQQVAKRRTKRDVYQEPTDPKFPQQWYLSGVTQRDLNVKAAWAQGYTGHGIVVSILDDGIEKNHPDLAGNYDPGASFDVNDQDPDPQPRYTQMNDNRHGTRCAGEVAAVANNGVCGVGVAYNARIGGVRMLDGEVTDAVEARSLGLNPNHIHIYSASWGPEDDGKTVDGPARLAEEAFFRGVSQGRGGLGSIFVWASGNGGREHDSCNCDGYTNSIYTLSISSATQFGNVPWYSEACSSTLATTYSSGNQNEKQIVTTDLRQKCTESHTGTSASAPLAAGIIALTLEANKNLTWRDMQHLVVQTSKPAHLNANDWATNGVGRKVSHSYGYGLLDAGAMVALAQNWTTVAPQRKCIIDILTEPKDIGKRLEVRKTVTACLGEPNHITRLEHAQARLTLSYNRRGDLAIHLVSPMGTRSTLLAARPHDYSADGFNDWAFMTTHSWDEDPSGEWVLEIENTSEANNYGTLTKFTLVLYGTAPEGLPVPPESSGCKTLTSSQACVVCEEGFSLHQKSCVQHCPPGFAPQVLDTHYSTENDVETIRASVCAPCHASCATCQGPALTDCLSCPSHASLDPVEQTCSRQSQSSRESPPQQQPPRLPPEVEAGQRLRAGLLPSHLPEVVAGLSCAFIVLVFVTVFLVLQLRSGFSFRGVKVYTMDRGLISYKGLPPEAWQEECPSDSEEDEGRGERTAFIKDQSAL

Sequence	furin cleavage Z-score (7.5 min)	furin cleavage Z-score (15 min)	furin cleavage Z-score (30 min)
CAEYTTPCSGAGNASASA [HC1969]	-0.151 (inactive)	-0.366 (inactive)	-0.644 (inactive)
CAWFCLLLLAAGNASASA [HC1657]	-0.863 (inactive)	-0.454 (inactive)	-2.53 (inactive)
CACREVPCHRAGNASASA [HC2440]	-0.508 (inactive)	-2.04 (inactive)	-1.44 (inactive)
CASIRRQKREAGNASASA [FS-563]	11.3 (active)	10.3 (active)	8.38 (active)
CAWRQEMGGNAGNASASA [HC1277]	0.884 (inactive)	-0.41 (inactive)	1.35
CATVLDQAETAGNASASA [HC826]	1.14	0.395 (inactive)	-0.728 (inactive)
CAPRRRKGRNAGNASASA [FS-1473]	10.1 (active)	11.5 (active)	9.35 (active)
CAQTNWQKLEAGNASASA [HC1036]	0.636 (inactive)	-0.515 (inactive)	-0.384 (inactive)
CASERSQPRGAGNASASA [HC187]	0.546 (inactive)	0.429 (inactive)	0.503 (inactive)
CATVRRQKREAGNASASA [FS-1175]	12.4 (active)	13.7 (active)	9.11 (active)
CAAKRRQKREAGNASASA [FS-1110]	12.9 (active)	13 (active)	8.62 (active)
CAYFSMVGNWAGNASASA [HC341]	-0.31 (inactive)	-0.533 (inactive)	-2.31 (inactive)
CAVLSRQKREAGNASASA [FS-206]	11.7 (active)	9.59 (active)	8.73 (active)
CAPRRHWTTQAGNASASA [HC308]	0.172 (inactive)	-0.306 (inactive)	0.325 (inactive)
CACKPLLREEAGNASASA [HC1229]	-2.56 (inactive)	0.033 (inactive)	0.531 (inactive)
CAPRRRQQREAGNASASA [FS-1551]	6.3 (active)	4.83 (active)	5.13 (active)
CAVLSDFKTWAGNASASA [HC1154]	-0.128 (inactive)	-0.333 (inactive)	-0.963 (inactive)
CATTPCAGSWAGNASASA [HC61]	-1.21 (inactive)	0.988 (inactive)	1.04
CASFDPLVAEAGNASASA [HC1288]	-1.29 (inactive)	-0.652 (inactive)	0.659 (inactive)
CAWLERTMRSAGNASASA [FS-108]	4.21 (active)	5.66 (active)	4.38 (active)
CAEARRTMRSAGNASASA [FS-228]	6.84 (active)	6.18 (active)	7.34 (active)
CACAVRHMRSAGNASASA [FS-1513]	0.659 (inactive)	0.712 (inactive)	1.2

Sequence	furin cleavage Z-score (7.5 min)	furin cleavage Z-score (15 min)	furin cleavage Z-score (30 min)
CALEVVTSTWAGNASASA [HC987]	0.41 (inactive)	0.551 (inactive)	1.7
CAEVVTSTWAAGNASASA [HC2243]	-0.622 (inactive)	0.588 (inactive)	-0.814 (inactive)
CAVVCCSMIYAGNASASA [HC2064]	-0.191 (inactive)	-0.994 (inactive)	0.202 (inactive)
CAGSSRRFRAAGNASASA [FS-1003]	-0.163 (inactive)	1.3	2.13
CACFRKHPDAAGNASASA [HC453]	-1.37 (inactive)	-1.46 (inactive)	-0.48 (inactive)
CARWRRTKGAAGNASASA [FS-1873]	-0.133 (inactive)	-1.53 (inactive)	-0.0248 (inactive)
CARWRRSKRAAGNASASA [FS-959]	11.1 (active)	11.6 (active)	8.46 (active)
CACFRRSKRAAGNASASA [FS-1514]	9.65 (active)	9.01 (active)	6.16 (active)
CAGSPRSKRAAGNASASA [FS-788]	11.2 (active)	9.92 (active)	8.49 (active)
CACVRRSPCAAGNASASA [FS-2118]	-0.381 (inactive)	-1.71 (inactive)	-0.39 (inactive)
CAGSPPSVASAGNASASA [HC1257]	-0.959 (inactive)	-1.08 (inactive)	0.309 (inactive)
CAGVLTTSCGAGNASASA [HC1512]	-0.572 (inactive)	0.491 (inactive)	-0.869 (inactive)
CAATQLRRHIAGNASASA [HC288]	-0.217 (inactive)	0.529 (inactive)	1.16
CAYASRGIRPAGNASASA [FS-1618]	-0.625 (inactive)	-0.502 (inactive)	-1.11 (inactive)
CAAQQRKKRAAGNASASA [FS-1306]	6.17 (active)	6.15 (active)	6.14 (active)
CAGGQRKKRAAGNASASA [FS-1125]	8.55 (active)	7.61 (active)	6.45 (active)
CAAGARKKRAAGNASASA [FS-970]	6.63 (active)	6.95 (active)	6.49 (active)
CASHQKKKRAAGNASASA [FS-1486]	4.35 (active)	2.8	4.35 (active)
CAAGAGAGAGAGNASASA [NE3]	-0.934 (inactive)	-0.656 (inactive)	-0.752 (inactive)
CAGGQIVGGVAGNASASA [HC174]	-1.23 (inactive)	-1.41 (inactive)	-1.78 (inactive)
CAAGARLVVLAGNASASA [HC830]	1.19	0.934 (inactive)	0.0298 (inactive)
CALREVPCHRAGNASASA [HC2425]	-0.109 (inactive)	-0.538 (inactive)	-0.256 (inactive)
